We go through 36 compounds from PubChem BioAssay (NCATS).

Inconclusive results are not listed. More than one record can exist for a structure, and the calls need not agree. Calls of active or inactive are those of the source. Calls come from the whole dose curve; as a rule, active = well fitted inhibition curve with a large enough effect; inconclusive = small, poorly fitted or top-dose-only effect; inactive = flat fitted curve, though single readings scatter.
% is set by controls: 0 for no effect and ±100 for the full control effect; potency is the fitted concentration of half-maximal effect.

This experiment in a line: P-glycoprotein substrates identified in KB-8-5-11 adenocarcinoma cell line, qHTS therapeutic library screen (AID 1346987). Note: nearly all actives have a fitted effect of over 65% in size. The settings on record: KB-8-5-11 (P-gp overexpressing) viability, CellTiter-Glo, 72 h; series mostly up to 44.5 µM; activity change, negative = cytotoxicity: at the top concentration. In outline: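 Compounds are pinned in dose-response onto KB-8-5-11 cells (500 cells/well, colchicine-free medium) and left 72 h at 37 degree C. CellTiter-Glo luminescence then yields AC50 values.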
(qHTS replaces the single test concentration by a dilution series.)
Turning to `COc1ccc2c3c1O[C@H]1C(=O)CC[C@H]4[C@@H](C2)N(C)CC[C@]314`, the “activity change, negative = cytotoxicity” value is -1.49% (inactive).
The same measure, in the same setting: the result for `COC(=O)C1(C)CCC(=O)C2(C)c3c(O)cc(C(C)C)cc3C(O)C(OC(C)=O)C12` (stereo unspecified) reads 5.72% [at 17.3 µM] (inactive).
The same measure, in the same setting: then `Clc1ccc(N2C[C@H]3CC[C@@H](C2)N3)nn1`, with 9.18% (inactive); and `CCC(=O)O[C@@](Cc1ccccc1)(c1ccccc1)[C@@H](C)CN(C)C`, with -26.4% [at 17.3 µM] (inactive).
`CCCCCl`: the “activity change, negative = cytotoxicity” value was -10.3% (inactive).
`[O]=[Cr](=[O])([OH])[O][Cr](=[O])(=[O])[OH]`: the Potency is 23.1 µM (active) and inactive.
Turning to `COC(=O)[C@@]12C(=O)C(C)C(=O)[C@]1(C)C(C)=C[C@H]1[C@]3(C=O)CC[C@H](OC(C)=O)C(C)(C)[C@H]3CC[C@@]12C` (stereo partly specified), the “activity change, negative = cytotoxicity” value is -4.84% [at 17.3 µM] (inactive).
Take `C[C@H]1O[C@@H](O[C@H]2C[C@@H](O)[C@]3(CO)C4C(CC[C@]3(O)C2)[C@@]2(O)CC[C@H](C3=CC(=O)OC3)[C@@]2(C)C[C@H]4O)[C@@H](O)[C@@H](O)[C@H]1O` (stereo partly specified): the Potency is 432 nM (active).
Consider `C=C1[C@@H]2CC[C@@]3(C)[C@H](c4ccoc4)OC(=O)C[C@]13O[C@H]1CC(=O)C(C)(C)[C@H](C(OC(C)=O)C(=O)OC)[C@]12C` (stereo partly specified), for which the “activity change, negative = cytotoxicity” value was 8.74% [at 17.3 µM] (inactive).
`COC1CC(O[C@H]2CC[C@]3(C=O)C4CC[C@]5(C)[C@@H](C6=CC(=O)OC6)CC[C@]5(O)[C@@H]4CC[C@]3(O)C2)OC(C)C1O[C@@H]1O[C@H](CO)[C@@H](O)[C@H](O)[C@H]1O` (stereo partly specified): the Potency was 153 nM (active).
With `C/C(=C\c1csc(C)n1)[C@@H]1C[C@@H]2O[C@]2(C)CCC[C@H](C)[C@H](O)[C@@H](C)C(=O)C(C)(C)[C@@H](O)CC(=O)O1`, the Potency is 36.6 nM (active).
For the compound `S=C=S`, the “activity change, negative = cytotoxicity” value is -1.09% (inactive).
On the same count and under the same terms, then `CN1C(=O)c2ccccc2NC(=O)[C@]12O[C@@H]2c1ccccc1`, with -7.58% (inactive); and `N#CC(C#N)=Cc1cc(O)c(O)c(O)c1`, with -20.3% (inactive).
As to `Cc1cc(C(=O)CN2CCCC2)c(C)n1-c1ccc(F)cc1`, the Potency result is “inactive”.
In the case of `CN[C@H]1[C@H](O)[C@H](O[C@@H]2[C@@H](O)[C@H](O[C@H]3O[C@H]([C@H](C)O)[C@@H](O)[C@H](O)[C@H]3N)[C@@H](N)C[C@H]2N)OC[C@@]1(C)O`, the compound was called inactive.
Consider `CC(C)C1(OO)C=C2C(=O)CC3C(C)(C(=O)O)CCCC3(C)C2CC1` (stereo unspecified), for which the “activity change, negative = cytotoxicity” value was 6.94% (inactive).
Turning to `CC(C)[C@@H](CN1CC[C@@](C)(c2cccc(O)c2)[C@@H](C)C1)NC(=O)[C@H]1Cc2ccc(O)cc2CN1`, the “activity change, negative = cytotoxicity” value is 9.89% (inactive).
As to `CCCC(C)C1(CC)C(=O)NC(=O)NC1=O` (stereo unspecified), the “activity change, negative = cytotoxicity” value is 7.93% (inactive).
The same measure, in the same setting: the result for `NCC(O)c1cccc(O)c1` (stereo unspecified) reads -2.67% (inactive); that for `C=CC(C)(C)c1[nH]c2cccc3c2c1C[C@@H]1[C@@H]3[C@@H](OC(C)=O)[C@H](C)CN1C`, 1.73% (inactive); that for `CC(CCc1ccc(O)cc1)O[C@@H]1O[C@H](CO[C@H]2OC[C@](O)(CO)[C@H]2O)[C@@H](O)[C@H](O)[C@H]1O` (stereo partly specified), 0.451% [at 17.3 µM] (inactive).
Still for that read-out and setting: the result for `CN(C(=O)Cc1ccccc1)C(CN1CCCC1)c1ccccc1` (stereo unspecified) reads -10.6% (inactive).
Regarding `O=C1CN=C(c2ccccc2)c2cc(Cl)ccc2N1CC1CC1`, the Potency was 9200 nM (active).
As to `COC1CC(OC2CCC3(C)C(=CCC4C3CCC3(C)C(C(C)OC5OC(COC6OC(CO)C(O)C(O)C6O)C(O)C(O)C5O)CCC43O)C2)OC(C)C1OC1OC(C)C(O)C(OC)C1O` (stereo unspecified), the outcome was “inactive [at 9.29 µM]”.
Regarding `C[CH2][Hg][S]c1ccccc1C(=O)O`, the Potency was 2310 nM (active).
Turning to `CC(=O)OC1CC(O)C(C)(C)C2CC(OC(C)=O)C3(C)C(CCC4(C)C(c5ccoc5)C(=O)C5OC543)C12C` (stereo unspecified), the “activity change, negative = cytotoxicity” value was -12.7% [at 17.3 µM] (inactive).
Still for that read-out and setting: the result for `C[C@@]12C[C@@H](c3ccoc3)OC(=O)C1CC[C@]1(C)[C@H]2[C@H]2C=C[C@]1(O)C(=O)O2` (stereo partly specified) reads 8.91% (inactive).
With `O=C(NCNC(=O)NC1C(=O)NC(=O)N1CO)NC1C(=O)NC(=O)N1CO` (stereo unspecified), the “activity change, negative = cytotoxicity” value is 12.7% (inactive).
The same measure, in the same setting: the result for `CN1C(=O)c2ccccc2NC(=O)C1Cc1ccccc1` (stereo unspecified) reads 2.5% (inactive).
The same measure, in the same setting: the result for `O=CC=O` reads 2.32% (inactive); that for `Oc1cc(Cl)c(Cl)cc1Cl`, 6.7% (inactive); that for `ClC1C(Cl)C(Cl)C(Cl)C(Cl)C1Cl` (stereo unspecified), 3.95% (inactive).
Still for that read-out and setting: the result for `CC(=O)OC1CC(O)C2(C)C(CC(OC(C)=O)C3(C)C2CCC2(C)C(c4ccoc4)C(=O)C4OC423)C1(C)C` (stereo unspecified) reads -2.4% [at 17.3 µM] (inactive); that for `O=C(N1CCOCC1)N1CCN(c2ccc(Cl)cc2)CC1`, -3.69% (inactive).
As to `C[C@H]1CCC[C@H](O)CCCCCc2cc(O)cc(O)c2C(=O)O1`, the Potency was 14600 nM (active).
